How the values were obtained:
Experiment in all cases: DAPPL (digital affinity profiling via proximity ligation, sequencing); 10 mM Tris-HCl pH 7.5, 50 mM NaCl, 1 mM DTT, 4% glycerol, room temperature, 30 min; GST-TFs on glutathione beads, 16-mer random dsDNA library, 0.1% formaldehyde crosslink after washing; high values mean tight binding
Conditions in all cases: protein: recombinant; tags: N-terminal GST; dsDNA, one strand shown
FLI1 = biological target: T1, FLI1 (Homo sapiens, UniProt Q01543 1-452)
T1 sequence: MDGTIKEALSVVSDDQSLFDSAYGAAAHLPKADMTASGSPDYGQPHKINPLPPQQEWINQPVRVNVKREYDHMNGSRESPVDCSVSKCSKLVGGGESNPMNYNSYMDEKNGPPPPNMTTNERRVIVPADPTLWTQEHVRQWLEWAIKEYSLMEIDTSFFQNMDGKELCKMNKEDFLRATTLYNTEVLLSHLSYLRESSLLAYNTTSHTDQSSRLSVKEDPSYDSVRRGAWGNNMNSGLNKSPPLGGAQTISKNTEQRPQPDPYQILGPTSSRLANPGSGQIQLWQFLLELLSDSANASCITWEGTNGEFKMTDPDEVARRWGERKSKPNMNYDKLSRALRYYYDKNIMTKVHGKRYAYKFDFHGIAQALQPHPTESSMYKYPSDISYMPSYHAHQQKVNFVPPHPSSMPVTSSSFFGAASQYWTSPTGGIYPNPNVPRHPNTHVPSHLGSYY
Outline: (§1)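 Binding signal is given per hexamer as its read frequency for a factor divided by its frequency in the tag-only sample. GST-fused human transcription factors were expressed in yeast, captured on glutathione beads, barcoded with DNA and pooled with that sample, then incubated with 200 nmole of a 16-mer random double-stranded DNA library in Tris/NaCl/DTT/glycerol buffer for 30 min at room temperature. The pools were then washed, crosslinked, proximity-ligated, amplified by PCR and sequenced on an Illumina NextSeq500.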

ELK1 = biological target: T2, ELK1 (Homo sapiens, UniProt P19419 1-428)
T2 sequence: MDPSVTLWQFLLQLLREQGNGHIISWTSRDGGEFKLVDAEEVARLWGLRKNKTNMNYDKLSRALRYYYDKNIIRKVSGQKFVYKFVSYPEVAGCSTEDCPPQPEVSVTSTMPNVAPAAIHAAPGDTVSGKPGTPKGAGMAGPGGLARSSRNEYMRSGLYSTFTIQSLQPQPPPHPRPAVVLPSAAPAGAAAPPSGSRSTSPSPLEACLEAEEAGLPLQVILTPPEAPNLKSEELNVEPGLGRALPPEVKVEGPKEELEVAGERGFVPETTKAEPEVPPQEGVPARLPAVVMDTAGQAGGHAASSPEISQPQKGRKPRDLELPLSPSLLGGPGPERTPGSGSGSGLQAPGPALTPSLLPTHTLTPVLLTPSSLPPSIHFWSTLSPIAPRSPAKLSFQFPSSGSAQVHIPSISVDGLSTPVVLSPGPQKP
Outline: as §1

GABPA = biological target: T3, GABPA (Homo sapiens, UniProt Q06546 1-454)
T3 sequence: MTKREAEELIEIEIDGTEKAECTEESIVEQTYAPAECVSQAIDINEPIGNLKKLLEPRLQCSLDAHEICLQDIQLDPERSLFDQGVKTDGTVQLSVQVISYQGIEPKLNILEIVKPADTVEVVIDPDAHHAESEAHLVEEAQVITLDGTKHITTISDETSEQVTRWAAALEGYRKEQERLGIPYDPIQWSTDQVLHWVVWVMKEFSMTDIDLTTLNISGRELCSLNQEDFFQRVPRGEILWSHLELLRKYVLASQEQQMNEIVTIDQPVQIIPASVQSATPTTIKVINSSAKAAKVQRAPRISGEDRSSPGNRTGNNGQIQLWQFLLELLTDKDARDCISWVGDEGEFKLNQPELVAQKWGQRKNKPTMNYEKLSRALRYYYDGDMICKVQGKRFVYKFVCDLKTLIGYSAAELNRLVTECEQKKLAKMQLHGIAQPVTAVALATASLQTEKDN
Outline: as §1

ERG = biological target: T4, ERG (Homo sapiens, UniProt P11308 1-479)
T4 sequence: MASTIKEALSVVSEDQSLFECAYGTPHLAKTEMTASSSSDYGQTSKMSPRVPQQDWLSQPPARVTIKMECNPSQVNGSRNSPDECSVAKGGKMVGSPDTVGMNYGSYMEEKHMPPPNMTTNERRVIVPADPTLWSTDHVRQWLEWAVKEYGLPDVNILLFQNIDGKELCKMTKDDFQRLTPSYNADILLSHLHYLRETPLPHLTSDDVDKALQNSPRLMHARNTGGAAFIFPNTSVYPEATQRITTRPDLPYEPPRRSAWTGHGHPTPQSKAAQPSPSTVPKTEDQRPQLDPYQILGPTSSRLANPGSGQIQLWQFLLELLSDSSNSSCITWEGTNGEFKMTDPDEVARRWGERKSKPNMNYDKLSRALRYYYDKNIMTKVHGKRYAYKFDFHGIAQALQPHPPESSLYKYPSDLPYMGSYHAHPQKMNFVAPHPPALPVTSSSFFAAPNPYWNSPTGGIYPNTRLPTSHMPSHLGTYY
Outline: as §1

ELF1 = ELF1 (Homo sapiens, UniProt P32519 1-619)
Outline: as §1

EHF = biological target: T5, EHF (Homo sapiens, UniProt Q9NZC4 1-300)
T5 sequence: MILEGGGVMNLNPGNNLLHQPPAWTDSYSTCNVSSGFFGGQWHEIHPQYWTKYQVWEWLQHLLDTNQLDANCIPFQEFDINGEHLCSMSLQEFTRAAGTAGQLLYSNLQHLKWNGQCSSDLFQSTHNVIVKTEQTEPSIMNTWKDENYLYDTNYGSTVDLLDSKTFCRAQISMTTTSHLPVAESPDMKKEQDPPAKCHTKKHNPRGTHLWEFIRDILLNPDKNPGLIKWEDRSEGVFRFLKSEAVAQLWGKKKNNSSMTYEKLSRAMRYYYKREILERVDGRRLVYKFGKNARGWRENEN
Outline: as §1

SPI1 = SPI1 (Homo sapiens, UniProt P17947 1-270)
Outline: as §1

SPIB = SPIB (Homo sapiens, UniProt Q01892 1-262)
Outline: as §1

ELK3 = biological target: T6, ELK3 (Homo sapiens, UniProt P41970 1-407)
T6 sequence: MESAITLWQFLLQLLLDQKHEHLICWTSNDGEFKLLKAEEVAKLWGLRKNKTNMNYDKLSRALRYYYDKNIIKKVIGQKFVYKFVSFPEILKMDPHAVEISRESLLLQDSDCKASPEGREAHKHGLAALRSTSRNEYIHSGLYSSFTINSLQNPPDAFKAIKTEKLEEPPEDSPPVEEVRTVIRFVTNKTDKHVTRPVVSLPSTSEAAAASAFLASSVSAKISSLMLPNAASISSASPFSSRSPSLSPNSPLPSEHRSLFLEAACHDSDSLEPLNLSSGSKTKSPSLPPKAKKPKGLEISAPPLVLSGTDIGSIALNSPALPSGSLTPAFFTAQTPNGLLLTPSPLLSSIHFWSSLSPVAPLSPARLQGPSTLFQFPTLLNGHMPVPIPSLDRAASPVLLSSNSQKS
Outline: as §1

Sequence of ELF1 (P32519 whole entry): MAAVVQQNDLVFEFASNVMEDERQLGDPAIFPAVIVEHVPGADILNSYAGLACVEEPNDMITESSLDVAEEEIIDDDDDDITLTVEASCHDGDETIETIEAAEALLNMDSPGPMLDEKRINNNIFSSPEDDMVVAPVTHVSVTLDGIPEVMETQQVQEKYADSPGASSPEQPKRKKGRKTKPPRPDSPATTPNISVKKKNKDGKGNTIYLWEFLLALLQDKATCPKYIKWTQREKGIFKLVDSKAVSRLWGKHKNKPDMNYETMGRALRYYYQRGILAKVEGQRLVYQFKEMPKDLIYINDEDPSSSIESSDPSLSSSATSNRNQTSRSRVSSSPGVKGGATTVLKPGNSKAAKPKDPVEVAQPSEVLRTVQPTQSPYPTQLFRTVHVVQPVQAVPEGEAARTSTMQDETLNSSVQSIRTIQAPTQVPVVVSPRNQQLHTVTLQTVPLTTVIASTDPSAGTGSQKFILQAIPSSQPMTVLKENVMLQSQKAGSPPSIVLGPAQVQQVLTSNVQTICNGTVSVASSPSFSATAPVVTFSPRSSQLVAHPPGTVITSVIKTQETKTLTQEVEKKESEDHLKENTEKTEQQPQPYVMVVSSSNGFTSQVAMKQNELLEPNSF
Sequence of SPIB (Q01892 whole entry): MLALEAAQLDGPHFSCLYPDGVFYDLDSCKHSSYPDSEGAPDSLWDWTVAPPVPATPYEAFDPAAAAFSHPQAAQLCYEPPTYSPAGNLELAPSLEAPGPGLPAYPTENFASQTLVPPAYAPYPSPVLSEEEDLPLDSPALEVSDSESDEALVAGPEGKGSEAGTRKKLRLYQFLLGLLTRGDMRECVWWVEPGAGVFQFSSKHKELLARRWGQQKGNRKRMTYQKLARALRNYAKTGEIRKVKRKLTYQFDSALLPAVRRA

TACCCT was tested, and the binding signal (FLI1) was 1.33 fold enrichment (6-mer frequency, TF over GST control), the binding signal (ELK1) was 1.34 fold enrichment (6-mer frequency, TF over GST control) and the binding signal (GABPA) was 1.21 fold enrichment (6-mer frequency, TF over GST control). The binding signal (ERG) was 1.31 fold enrichment (6-mer frequency, TF over GST control), the binding signal (ELF1) was 1.36 fold enrichment (6-mer frequency, TF over GST control) and the binding signal (EHF) was 1.38 fold enrichment (6-mer frequency, TF over GST control). The binding signal (SPI1) was 1.36 fold enrichment (6-mer frequency, TF over GST control), the binding signal (SPIB) was 1.3 fold enrichment (6-mer frequency, TF over GST control) and the binding signal (ELK3) was 1.41 fold enrichment (6-mer frequency, TF over GST control).
